Laboratory results published in PubChem BioAssay (Tox21).
Inconclusive results are not listed. Calls of active or inactive are those of the source. Unless noted, the call rests on the fitted dose curve; in most records, active means well fitted curve in the direction sought with a large enough effect in the repeat runs; inconclusive means weak or mixed curves; inactive means no such curve, though single readings can be large; an effect the other way counts as inactive or inconclusive.

Legend:
[1] = qHTS assay for small molecule agonists of the p53 signaling pathway (AID 651631; calls by dose curve; further: nearly all actives have a fitted effect of over 15% in size)
Method in brief: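 Quantitative high-throughput format: 4,000 p53RE-bla HCT-116 cells/well, 5 h pre-incubation, 16 h compound exposure at 37 °C, 2 h room-temperature substrate step, fluorescence intensity measured.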

[2] = qHTS assay for small molecules that induce genotoxicity in human embryonic kidney cells expressing luciferase-tagged ATAD5 (AID 651632); further: nearly all actives have a fitted effect of over 15% in size
Method in brief: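 Concentration-response screen for ATAD5 upregulation in HEK293T luciferase reporter cells; 16 hr treatment at 37C, then luminescence after 30 min with Amplite at room temperature.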

[3] = qHTS assay for small molecule agonists of the p53 signaling pathway - cell viability (AID 651633; calls by dose curve;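 further: p53RE-bla HCT reporter cells with a stable beta-lactamase p53 reporter; series mostly up to about 83 µM; nearly all actives have a fitted effect of over 30% in size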)
Method in brief: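 p53RE-bla cells, seeded at 4,000 per well and rested 5 h at 37 C/5% CO2, received compounds in DMSO for 16 h at 37 C. CellTiter-Glo was then added, and luminescence was read after 30 min at room temperature to gauge cytotoxicity.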

[4] = qHTS assay for small molecules that induce genotoxicity in human embryonic kidney cells expressing luciferase-tagged ATAD5 - cell viability (AID 651634; calls by dose curve; further: nearly all actives have a fitted effect of over 25% in size)
Method in brief: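 15.5 hr compound or vehicle exposure of HEK293T cells expressing luciferase-tagged ATAD5 at 37C; live-cell protease activity is read by fluorescence after 30 min of CellTiter-Fluor.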

[5] = qHTS assay for small molecule disruptors of the mitochondrial membrane potential - cell viability (AID 720634; calls by dose curve;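 further: human HepG2 liver cancer cells; series mostly up to about 83 µM; nearly all actives have a fitted effect of over 20% in size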)
Method in brief: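 In this qHTS format, HepG2 cells plated overnight were pinned with compound, incubated 1 hr, and assayed for ATP luminescence with CellTiter-Glo after m-MPI dye addition.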

[6] = qHTS assay for small molecule disruptors of the mitochondrial membrane potential (AID 720635)
Method in brief: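 HepG2 cells (2,000/well) attached overnight at 37C, then took compound for 1 hr at 37C, 5% CO2. Mito-MPS dye was added for 30 min; fluorescence was read at 490/535 nm (monomers) and 540/590 nm (aggregates).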

[7] = qHTS assay to test for compound auto fluorescence at 590 nm (red) in HepG2 cells (AID 720674)
Method in brief: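 Intrinsic compound fluorescence in the red window (Ex/Em 540/590 nm) is measured in attached HepG2 cells exposed for 1 hr, DMSO vehicle as baseline, benchmarked to Rose Bengal sodium.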

[8] = qHTS assay to test for compound auto fluorescence at 535 nm (green) in HepG2 cells (AID 720675)
[9] = qHTS assay to test for compound auto fluorescence at 460 nm (blue) in HEK293 cells (AID 720678)
Method in brief: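 HEK293, 2,000 cells/well, 10% dialyzed FBS; attach 4-5 hr 37C; pin compound or DMSO; o/n 37C/5% CO2; fluorescence 405/460 nm; triamterene-equivalent units.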

[10] = qHTS assay to test for compound auto fluorescence at 590 nm (red) in HEK293 cells (AID 720679)
Method in brief: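 Intensity at 540nm excitation and 590nm emission is reported as Rose Bengal sodium-equivalent autofluorescence. Measurements followed overnight exposure (37C, 5% CO2) of HEK293 cells, 2,000 per well, to 23 nL compound.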

[11] = qHTS assay to test for compound auto fluorescence at 535 nm (green) in HEK293 cells (AID 720680)
[12] = qHTS assay to test for compound auto fluorescence at 535 nm (green) in HEK293 cell free culture (AID 720682)
Method in brief: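 Measurement is a direct plate read of green fluorescence (485 nm in, 535 nm out) after compound addition to serum-supplemented DMEM lacking cells, with fluorescein used to express intensities.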

[13] = qHTS assay to test for compound auto fluorescence at 590 nm (red) in HEK293 cell free culture (AID 720683)
Method in brief: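 Tox21 10K library compounds were pinned into cell-free DMEM with 10% FBS and fluorescence was read at excitation 540 nm. Activity is expressed as Rose Bengal sodium equivalency.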

[14] = qHTS assay to test for compound auto fluorescence at 590 nm (red) in HepG2 cell free culture (AID 720684)
Method in brief: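 Readout: intrinsic compound fluorescence at 590 nm emission after 540 nm excitation, scaled to Rose Bengal sodium. Matrix was cell-free MEM with 10% FBS; DMSO vehicle wells served as control.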

[15] = qHTS assay to test for compound auto fluorescence at 460 nm (blue) in HepG2 cell free culture (AID 720685)
Method in brief: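 Cell-free plates of MEM plus 10% FBS received 23 nL compound or DMSO vehicle; blue-channel (405/460 nm) intensity scored against triamterene as reference fluorophore.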

[16] = qHTS assay to test for compound auto fluorescence at 460 nm (blue) in HepG2 cells (AID 720687)
Method in brief: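 Cells (2,000/well in MEM with 10% FBS) attached overnight at 37 C, then were exposed to compound or DMSO for 1 hr at 37 C, 5% CO2. Fluorescence read at Ex/Em 405/460 nm, expressed as triamterene-equivalent signal.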

[17] = target: Glucocorticoid receptor (Homo sapiens) (UniProt P04150); assay: qHTS assay to identify small molecule agonists of the glucocorticoid receptor (GR) signaling pathway (AID 720691; active means well fitted activation curve with a large enough effect in the signal ratio in the repeat runs, not every such curve was filed as active; the % refers to the signal ratio)
Sequence of Glucocorticoid receptor (Homo sapiens) (P04150 whole entry, looked up): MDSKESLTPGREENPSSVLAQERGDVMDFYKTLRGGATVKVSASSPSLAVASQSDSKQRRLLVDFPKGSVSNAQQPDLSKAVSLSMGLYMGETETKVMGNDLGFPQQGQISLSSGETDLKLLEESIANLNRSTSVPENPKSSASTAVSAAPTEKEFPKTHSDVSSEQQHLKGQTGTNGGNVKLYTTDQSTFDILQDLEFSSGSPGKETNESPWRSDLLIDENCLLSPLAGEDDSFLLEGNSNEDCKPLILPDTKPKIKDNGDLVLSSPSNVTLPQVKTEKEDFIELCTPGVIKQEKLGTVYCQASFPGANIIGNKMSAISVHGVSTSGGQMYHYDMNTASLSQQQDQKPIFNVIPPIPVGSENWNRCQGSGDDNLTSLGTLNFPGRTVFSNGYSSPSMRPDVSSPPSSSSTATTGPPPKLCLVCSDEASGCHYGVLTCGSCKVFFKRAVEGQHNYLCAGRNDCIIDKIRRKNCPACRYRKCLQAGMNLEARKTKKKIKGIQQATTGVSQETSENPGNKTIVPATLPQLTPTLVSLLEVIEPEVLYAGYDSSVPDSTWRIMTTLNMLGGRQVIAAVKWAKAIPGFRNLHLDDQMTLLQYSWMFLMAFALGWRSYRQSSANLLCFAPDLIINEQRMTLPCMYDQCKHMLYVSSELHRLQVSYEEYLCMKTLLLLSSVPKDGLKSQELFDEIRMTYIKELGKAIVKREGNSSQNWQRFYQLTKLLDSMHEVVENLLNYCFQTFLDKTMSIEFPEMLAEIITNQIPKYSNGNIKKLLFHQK
Method in brief: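 Measures GR pathway activation through a GRE-beta-lactamase reporter stably integrated in HeLa cells, with 18 h compound treatment at 37 C and fluorescence detection using a FRET substrate.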

[18] = target: Glucocorticoid receptor (Homo sapiens) (UniProt P04150); assay: qHTS assay to identify small molecule antagonists of the glucocorticoid receptor (GR) signaling pathway (AID 720692; active means well fitted inhibition curve with a large enough effect in the signal ratio in the repeat runs, not every such curve was filed as active; the % refers to the signal ratio; further: potency means the concentration at half of the fitted maximal effect)
Method in brief: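 Tox21 10K library screened in concentration-response for blockade of dexamethasone (5 nM final)-induced GRE-bla reporter activity in HeLa cells; 18 h treatment, fluorescence read.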

[19] = qHTS assay to test for compound auto fluorescence at 460 nm (blue) in HEK293 cell free culture (AID 720681)
Method in brief: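 Test compounds were pinned into cell-free culture medium (DMEM with 10% FBS) and fluorescence was read directly at Ex/Em 405/460 nm. Signals were expressed as fluorescence equivalents of triamterene, with DMSO vehicle as control.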

[20] = qHTS assay to test for compound auto fluorescence at 535 nm (green) in HepG2 cell free culture (AID 720686)
On the % scale 0 is the no-effect control and ±100 the full control effect.

COc1cc(C)nc(-n2nc(C)cc2OC)n1
inactive: Potency [1] | Potency [2] | Potency [3] | Potency [4] | outcome [5] | Potency [6] | fluorescence, relative to Rose Bengal [7] -0.559% [at 18.6 µM] | fluorescence, % of fluorescein control [8] 0.0331% [at 18.6 µM] | fluorescence, % of triamterene [9] 0.0208% [at 18.6 µM] | fluorescence, % of fluorescent control [10] -0.0061% [at 18.6 µM] | fluorescence, % of fluorescein [11] -0.0757% [at 18.6 µM] | activity change [12] -0.0111% [at 18.6 µM] | fluorescence, % of fluorescent control [13] 0.134% [at 18.6 µM] | fluorescence, % of Rose Bengal [14] -0.183% [at 18.6 µM] | fluorescence, % of fluorescent control [15] -0.138% [at 18.6 µM] | fluorescence, % of fluorescent control [16] -0.112% [at 18.6 µM] | Potency [17] | Potency [18]

C[C@H]1C[C@H]2[C@@H]3CCC4=CC(=O)C=C[C@]4(C)[C@H]3C(=O)C[C@]2(C)[C@@]1(O)C(=O)CO
inactive: Potency [1] | Potency [2] | Potency [3] | Potency [4] | outcome [5] | Potency [6] | outcome [7] | outcome [8] | outcome [10] | outcome [19] | outcome [12] | outcome [13] | outcome [14] | outcome [15] | outcome [20] | outcome [16] | Potency [17]
active: Potency [18] 2130 nM

[O-][n+]1cccc(CO)c1
inactive: Potency [1] | Potency [2] | Potency [3] | Potency [4] | outcome [5] | Potency [6] | outcome [7] | outcome [8] | outcome [9] | outcome [10] | outcome [11] | outcome [19] | outcome [12] | outcome [13] | outcome [14] | outcome [15] | outcome [16] | Potency [17] | Potency [18]

O=Cc1cccc(Br)c1
inactive: Potency [1] | Potency [2] | Potency [3] | Potency [4] | outcome [5] | Potency [6] | outcome [7] | outcome [8] | outcome [9] | outcome [10] | outcome [11] | outcome [12] | outcome [13] | outcome [14] | outcome [15] | outcome [20] | outcome [16] | Potency [17] | Potency [18]

COc1cc(C(=O)NCc2ccc(OCCN(C)C)cc2)cc(OC)c1OC
inactive: Potency [1] | Potency [2] | Potency [3] | Potency [4] | outcome [5] | Potency [6] | fluorescence, relative to Rose Bengal [7] 1.14% [at 18.6 µM] | fluorescence, % of fluorescein control [8] 0.0603% [at 18.6 µM] | fluorescence, % of triamterene [9] -0.345% [at 18.6 µM] | fluorescence, % of fluorescent control [10] -0.334% [at 18.6 µM] | fluorescence, % of fluorescein [11] -0.015% [at 18.6 µM] | fluorescence, % of fluorescent control [19] -0.119% [at 18.6 µM] | activity change [12] -0.0621% [at 18.6 µM] | fluorescence, % of fluorescent control [13] 0.0108% [at 18.6 µM] | fluorescence, % of fluorescent control [15] -0.0208% [at 18.6 µM] | fluorescence, % of fluorescein control [20] 0.123% [at 18.6 µM] | fluorescence, % of fluorescent control [16] 0.157% [at 18.6 µM] | Potency [17]

O=C(CO)[C@@H](O)[C@H](O)[C@@H](O)CO
inactive: Potency [1] | Potency [2] | Potency [3] | Potency [4] | outcome [5] | Potency [6] | outcome [7] | outcome [8] | outcome [9] | outcome [10] | outcome [11] | outcome [19] | outcome [12] | outcome [13] | outcome [14] | outcome [15] | outcome [20] | outcome [16] | Potency [17] | Potency [18]

CC/C=C\CCOC(C)OCC (configuration not stated)
inactive: Potency [1] | Potency [2] | Potency [3] | Potency [4] | outcome [5] | Potency [6] | outcome [7] | outcome [9] | outcome [10] | outcome [11] | outcome [19] | outcome [12] | outcome [13] | outcome [14] | outcome [15] | outcome [20] | outcome [16] | Potency [17] | Potency [18]

Clc1cc(Cl)c(Cl)nc1Cl
inactive: Potency [1] | Potency [2] | Potency [3] | Potency [4] | outcome [5] | Potency [6] | outcome [7] | outcome [8] | outcome [9] | outcome [10] | outcome [12] | outcome [13] | outcome [14] | outcome [15] | outcome [16]

CCC1C(=O)OCC1Cc1cncn1C (configuration not stated)
inactive: Potency [1] | Potency [2] | Potency [3] | Potency [4] | outcome [5] | Potency [6] | outcome [7] | outcome [8] | outcome [9] | outcome [10] | outcome [11] | outcome [19] | outcome [12] | outcome [13] | outcome [14] | outcome [15] | outcome [16]

CC1(C)OC[C@@H](COC(=O)CCc2ccc(OC[C@@H](O)CNCCNC(=O)N3CCOCC3)cc2)O1
inactive: Potency [1] | Potency [2] | Potency [3] | Potency [4] | outcome [5] | Potency [6] | outcome [7] | outcome [9] | outcome [10] | outcome [11] | outcome [19] | outcome [13] | outcome [14] | outcome [15] | outcome [20] | outcome [16] | Potency [17] | Potency [18]

CC12CCC(C(=O)C1=O)C2(C)C (configuration not stated)
inactive: Potency [1] | Potency [2] | Potency [3] | Potency [4] | outcome [5] | Potency [6] | outcome [7] | outcome [8] | outcome [9] | outcome [10] | outcome [11] | outcome [19] | outcome [12] | outcome [13] | outcome [15] | outcome [20] | outcome [16] | Potency [17] | Potency [18]

O=C(CO)[C@@H](O)[C@H](O)[C@H](O)CO
inactive: Potency [1] | Potency [2] | Potency [3] | Potency [4] | outcome [5] | Potency [6] | outcome [7] | outcome [8] | outcome [9] | outcome [10] | outcome [11] | outcome [12] | outcome [13] | outcome [14] | outcome [15] | outcome [20] | outcome [16] | Potency [17] | Potency [18]

O=S(=O)(O)c1cccc2ccccc12
inactive: Potency [1] | Potency [2] | Potency [3] | Potency [4] | outcome [5] | Potency [6] | outcome [7] | outcome [8] | outcome [9] | outcome [10] | outcome [19] | outcome [12] | outcome [13] | outcome [14] | outcome [15] | outcome [20] | outcome [16] | Potency [17]
